# Experimental data published in ChEMBL document CHEMBL3433997, “St. Jude Leishmania screening dataset” (2016).
# Experiments:
# Type in all cases: functional
# [1] = target: Solute carrier family 2, facilitated glucose transporter member 1 (Homo sapiens) (UniProt P11166); test: ST_JUDE_LEISH: Cytotoxicity at 2uM final concentration against transgenic Leishmania Mexicana promastigotes LmGLUT1 that are glucose transport deficient and complemented with the human glucose transporter GLUT1. Activity is measured by DNA content using SYBR green in vitro
# [2] = target: Hexose transporter 1 (Plasmodium falciparum) (UniProt O97467); test: ST_JUDE_LEISH: Cytotoxicity at 2uM final concentration against transgenic Leishmania Mexicana promastigotes LmPfHT that are glucose transport deficient and complemented with the Plasmodium falciparum hexose transporter. Activity is measured by DNA content using SYBR green in vitro
# [3] = target: Glucose transporter (Leishmania mexicana) (UniProt O61059); test: ST_JUDE_LEISH: Cytotoxicity at 2uM final concentration against transgenic Leishmania Mexicana promastigotes LmGT2 that are glucose transport deficient and complemented with the L. Mexicana glucose transporter 2. Activity is measured by DNA content using SYBR green in vitro
# Solute carrier family 2, facilitated glucose transporter member 1 (Homo sapiens), sequence (P11166 whole entry): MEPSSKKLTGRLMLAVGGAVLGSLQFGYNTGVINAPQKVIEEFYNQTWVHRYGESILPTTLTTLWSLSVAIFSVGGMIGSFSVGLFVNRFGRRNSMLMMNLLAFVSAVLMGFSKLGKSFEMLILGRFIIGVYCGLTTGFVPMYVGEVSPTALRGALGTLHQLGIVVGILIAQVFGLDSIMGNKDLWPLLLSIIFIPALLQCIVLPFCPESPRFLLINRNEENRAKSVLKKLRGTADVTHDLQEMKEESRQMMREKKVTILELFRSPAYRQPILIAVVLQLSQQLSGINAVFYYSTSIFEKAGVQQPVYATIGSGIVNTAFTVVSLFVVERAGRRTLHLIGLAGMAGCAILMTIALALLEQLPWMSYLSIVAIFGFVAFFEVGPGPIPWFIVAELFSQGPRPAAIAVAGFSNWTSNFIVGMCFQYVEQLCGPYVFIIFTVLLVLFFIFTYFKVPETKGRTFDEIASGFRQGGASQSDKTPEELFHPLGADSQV
SMILES,inhibition [1] [%],inhibition [2] [%],inhibition [3] [%]
CCCN/C=N/c1cc(-c2csc(NC(=N)N)n2)cc([N+](=O)[O-])c1,-0.32,-0.62,-2.26
CCOc1ccc(Nc2nc(N)c3ccccc3n2)cc1,12.3,10.3,6.25
Clc1ccc(-c2cc(-c3csc(NCCN4CCCCC4)n3)on2)cc1,6.93,7.19,5.8
Cc1cccc2nc(-c3cccc(-c4ccc(NC(=O)Nc5cccc(C#N)c5)cc4)c3)[nH]c12,2.14,2.03,-1.2
O=C1CC(C(=O)Nc2cccc(-c3cccc(-c4nc5ccccc5[nH]4)c3)c2)c2ccccc2N1 (stereo unspecified),7.77,6.55,0.51
O=C(NCCN1Cc2ccccc2C1=O)c1ccc(Oc2ccc(C(=O)NCCN3Cc4ccccc4C3=O)cc2)cc1,-0.35,0.02,-0.4
COCCNCc1nc(-c2ccc3c(Nc4ccc(F)c(O)c4)ccnc3c2)cs1,2.38,1.29,0.42
CCN1CCC(N(Cc2ccc(-c3ccc(Cl)cc3)cc2)C(=O)Cn2c(CCc3cccc(F)c3F)cc(=O)c3ccccc32)CC1,9.18,5.52,7.94
O=C(c1cc(C(=O)Nc2ccccc2F)c(=O)n(-c2ccccc2F)c1)c1cc(Cl)ccc1O,1.31,-0.63,-2.18
O=S(=O)(Nc1cccc(CCN2CCCCC2CCN2CCCC2)c1)c1ccc2ccccc2c1 (stereo unspecified),0.63,-0.31,-3.3
CCOc1ccc2c(=NN=Cc3ccccc3OC)cc(C)[nH]c2c1,7.35,7.09,6.71
COc1ccc2c(c1CNCCCCCCNCc1c(OC)ccc3c1CCCC3)CCCC2,11.1,8.33,7.55
